In PubChem BioAssay AID493131 (Broad Institute, 2011) one finds activation data, which are given here for 50 compounds.

The campaign covered roughly 340,000 compounds. About 3,300 (0.97%) were called active.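 How the source made its calls: active means mean activation above about 17%, with every replicate also reaching it (limit read from the data, passing the limit was not always enough); inconclusive means only one of the two conditions met; inactive means the rest.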 Only a selection was taken, and actives are over-represented in it overall.

The target in the assay is Protein FosB (Mus musculus) (UniProt P13346). Description: enhancers of mouse delta FosB DNA binding – biochemical, fluorescence polarization, TAMRA-CDK5 oligo, single point, primary screen (AID 493131).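 Further: fluorescence polarization rise as delta FosB binds a TAMRA Cdk5 AP-1 oligo.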 To be noted: purified delta FosB, at 25 µM, hits give high values, percent of positive-control signal above neutral wells.
Protein FosB (Mus musculus), sequence (P13346 whole entry, looked up): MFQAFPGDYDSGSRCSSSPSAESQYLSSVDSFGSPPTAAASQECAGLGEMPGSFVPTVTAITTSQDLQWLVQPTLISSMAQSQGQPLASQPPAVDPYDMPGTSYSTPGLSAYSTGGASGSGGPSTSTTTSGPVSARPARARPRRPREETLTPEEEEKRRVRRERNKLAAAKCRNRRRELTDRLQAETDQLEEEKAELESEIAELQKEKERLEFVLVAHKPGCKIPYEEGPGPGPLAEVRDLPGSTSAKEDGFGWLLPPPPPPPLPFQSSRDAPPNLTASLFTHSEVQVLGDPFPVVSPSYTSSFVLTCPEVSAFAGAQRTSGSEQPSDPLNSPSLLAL
Take `O=C(NCc1ccc2c(c1)OCO2)c1c(-c2ccsc2)sc2ccccc12`: the activation is -2.79% (inactive).
In the case of `COCCNC(=O)c1snc2ccc(Cl)cc12` it was -8.32% (inactive); in that of `COc1ccc(CNC(=O)c2nnn(CC(=O)Nc3cc(C)cc(C)c3)c2N)cc1`, 48.3% (active).
Next, `Nc1ccn(CC(=O)N2CCN(c3ccccn3)CC2)c(=O)n1`: -4.48% (inactive); `O=S(=O)(Nc1ccc(OC(F)(F)F)cc1)c1cccc2nonc12`: 2.63% (inactive); `O=C(Nc1ccc(Br)cn1)C1CCN(S(=O)(=O)c2cccs2)CC1`: 0.962% (inactive).
Turning to `COc1ccc(C2=Nc3cc(C)ccc3OC2)cc1`, the activation was -10.5% (inactive).
In the case of `COc1ccccc1OCC(O)CN1CCOCC1` (stereo not given) it was -1.24% (inactive); in that of `Nc1ccc(C(=O)OCC(=O)NC2CCCc3ccccc32)cc1[N+](=O)[O-]` (stereo not given), 35.5% (active).
In the case of `Cc1ccc(NC(=O)CN2CCc3ccccc3C2)cc1C` it was -4.61% (inactive); in that of `CCOc1ccc(S(=O)(=O)N2CCN(C(=O)c3oc4ccccc4c3C)CC2)cc1`, -13.9% (inactive).
Next, `Cc1nn(CC(=O)N2CCCCC2)c(=O)c2nn(-c3ccccc3)c(C)c12`: -5.62% (inactive); `COc1ccc(C(=O)Nc2ccccc2C(=O)N2CCN(c3ccccc3)CC2)cc1`: -0.701% (inactive); `CNc1nc(Nc2ccc(C)c(Cl)c2)nc(N)c1[N+](=O)[O-]`: 60.7% (active).
Take `C/C(=N\N)c1c(-c2ccccc2)c2cc(Br)ccc2[nH]c1=O`: the activation is -5.15% (inactive).
Next, `Cc1ccccc1CC1(CO)CCCN(Cc2ccc3c(c2)OCCO3)C1` (stereo not given): -8.09% (inactive); `Cc1ccc(C(=O)NNC(=O)c2ccc3c(c2)OCCO3)cc1`: -13% (inactive); `COc1cccc(NC(=O)Cn2c3ccccc3c3nc4n(c(=O)c32)CCS4)c1`: 10.7% (inactive).
In the case of `COc1ccc(C(=O)Nc2ccccc2C(=O)N/N=C/c2ccccc2OC)cc1` it was 38% (active).
In the case of `CCc1ccc(CNC(=O)C2CCN(c3nnc(C)c4c(C)n(-c5ccc(C)cc5)nc34)CC2)cc1` it was 82.7% (active).
Regarding `Cc1ccc(/C=N/NC(=O)COc2ccccc2-c2ccccc2)cc1`, the activation was 2.13% (inactive).
For the compound `CCc1nc2oc3ccccc3c(=O)c2c(=O)n1Cc1ccc(OC)cc1`, the activation was -18.5% (inactive).
As to `Cc1ccc(S(=O)(=O)N2CCN(C(=O)COC(=O)/C=C/c3cccc(Cl)c3)CC2)c(C)c1`, the activation was -10.6% (inactive).
As to `COc1ccc(OC)c(-n2c(=S)[nH]c3cc(C(=O)N4CCCCC4)ccc3c2=O)c1`, the activation is 0.446% (inactive).
Next, `Cc1c[n+]([O-])ccc1[N+](=O)[O-]`: 1.75% (inactive); `COc1ccccc1C(=O)COC(=O)CNS(=O)(=O)c1ccc(NC(C)=O)cc1`: -5.62% (inactive); `COc1ccc2[nH]c(C(=O)N/N=C/c3cc(OC)c(OC)c(OC)c3)cc2c1`: -21.6% (inactive).
In the case of `COc1ccc(CC(=O)Nc2ccc(C(=O)NC(C)(C)C)cc2)cc1`, the activation is 35.1% (active).
As to `CCCCN(C(=O)c1ccc(OC(F)(F)F)cc1)c1c(N)n(CCC)c(=O)[nH]c1=O`, the activation is -2.28% (inactive).
Turning to `Cc1cccc([C@@H]2[C@@H]3C(=O)N(Cc4ccccc4)C(=O)[C@@H]3[C@]3(Cc4ccc(Cl)cc4)C(=O)N(c4cccc(Cl)c4)C(=O)N23)c1`, the activation was -7.94% (inactive).
Next, `CCCCC1N2CC3([N+](=O)[O-])CN1CC([N+](=O)[O-])(C2)C3(C)C` (stereo not given): 0.0626% (inactive); `O=C(NCc1cccnc1)C12CC3CC(CC(C3)C1)C2`: 0.989% (inactive); `CC(=O)Nc1ccc(Nc2c3ccccc3nc3ccccc23)cc1`: 107% (active).
Next, `COc1ccc(CCN2C(=O)CC(N3CCC(C(N)=O)CC3)C2=O)cc1OC` (stereo not given): -2.97% (inactive); `COc1ccc2nc(/N=C(\N)NC(=O)Nc3ccccc3)nc(C)c2c1`: 52.1% (active); `Cc1nnc(NC(=O)C(c2ccccc2)c2ccccc2)s1`: -0.437% (inactive).
In the case of `COC(=O)c1ccc2c(c1)S(=O)(=O)NC(=NCCCN1CCOCC1)S2` it was 0.881% (inactive).
As for `O=C(NCCOc1ccccc1F)Nc1ccc(Br)cc1`, the activation was -2.98% (inactive).
Next, `CCOc1ccc(-n2c(SCC(=O)OC)nc3sc4c(c3c2=O)CCN(C)C4)cc1`: -0.804% (inactive).
Next, `CCCCn1c(N)c(N(CCC(C)C)C(=O)COC(=O)c2cccnc2OCC)c(=O)[nH]c1=O`: 1.39% (inactive).
In the case of `COc1cc(-c2nnn(CC(=O)NCc3ccccc3)n2)cc(OC)c1OC` it was -0.135% (inactive); in that of `O=C(Cn1nnc(-c2ccccc2)n1)NCc1ccc2c(c1)OCO2`, 22.6% (active).
On to `CCc1ccccc1NC(=O)CN(C)C(=O)c1cc(C2CC2)nn1-c1ccccc1`, for which the activation is -9.06% (inactive).
Next, `CNC(=O)C1CC(=O)N(c2ccc(OCC(=O)Nc3ccccc3C)cc2)C1` (stereo not given): 5.55% (inactive).
Consider `CN(CCNC(=O)c1cc2c(-c3ccccc3F)nn(C)c2s1)C1CCCCC1`, for which the activation was -29% (inactive).
In the case of `O=C(COCc1cc(-c2ccc3c(c2)OCO3)on1)N1CCN(c2cccc(Cl)c2)CC1` it was -10.2% (inactive); in that of `CCN1/C(=C\c2ccc3ccccc3[n+]2CC)Sc2cc(C)ccc21`, 54.5% (active).
Next, `CCCSc1nc2sc3c(c2c(=O)n1-c1ccc(OC)cc1)CCN(C)C3`: -14.7% (inactive).
With `O=C(O)c1ccc(S(=O)(=O)c2ccccc2)s1`, the activation is 0.96% (inactive).
Next, `CCN(CC)CCNC(=O)c1sc2ncn(CC(=O)Nc3ccc(C)c(Cl)c3)c(=O)c2c1C`: -141% (inactive).
